# According to PubChem BioAssay (Tox21):
# Where “and” joins values, the source holds several entries; their conditions need not be identical. Equal entries are not always repeated. Values without a mark were called inactive. Results filed as inconclusive are left out. Entries that show only a call come without a potency. Calls of active or inactive are those of the source. Unless noted, calls follow the shape of the full dose curve.
# Molecular target: Acetylcholinesterase (Homo sapiens) (UniProt P22303)
# Assay: Acetylcholinesterase (AChE) small molecule antagonists: enzyme-based qHTS assay with human liver microsomes (AID 1347399); also: nearly all actives have a fitted effect of over 60% in size
# Details: Potency: qHTS inhibition; series mostly up to 115 µM
# How it was run: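 Recombinant human AChE (50 mU/mL in the enzyme mix) and human liver microsomes (0.25 mg/mL final) were preincubated with compound and NADPH (0.25 mg/mL final) for 30 min at 37 C. Acetylthiocholine/DTNB was then added; thiocholine was read colorimetrically after 10 min at room temperature.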
# Potency is read from the fitted curve at half-maximal effect.
# Sequence of Acetylcholinesterase (Homo sapiens) (P22303 whole entry, looked up): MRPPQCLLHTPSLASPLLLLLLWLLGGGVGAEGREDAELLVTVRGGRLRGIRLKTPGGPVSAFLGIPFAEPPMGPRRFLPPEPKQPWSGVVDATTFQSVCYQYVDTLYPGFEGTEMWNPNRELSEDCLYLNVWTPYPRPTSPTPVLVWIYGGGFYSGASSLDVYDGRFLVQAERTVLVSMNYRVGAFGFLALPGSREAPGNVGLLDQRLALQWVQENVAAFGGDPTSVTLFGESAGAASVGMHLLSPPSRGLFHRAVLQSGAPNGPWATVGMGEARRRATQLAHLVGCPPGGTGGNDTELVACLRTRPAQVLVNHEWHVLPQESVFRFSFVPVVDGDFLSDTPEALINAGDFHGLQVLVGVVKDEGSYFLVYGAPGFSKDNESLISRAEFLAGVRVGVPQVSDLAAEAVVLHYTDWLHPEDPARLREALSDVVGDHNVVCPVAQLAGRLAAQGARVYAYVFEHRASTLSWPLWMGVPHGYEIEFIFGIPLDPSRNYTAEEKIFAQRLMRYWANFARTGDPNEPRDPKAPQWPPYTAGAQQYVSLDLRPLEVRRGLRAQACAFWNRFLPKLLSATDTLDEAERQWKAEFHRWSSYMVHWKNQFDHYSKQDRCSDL
SMILES,Potency,"activity change, negative = inhibition"
c1ccc2c(c1)OCC(C1=NCCN1)O2 (stereo unspecified),inactive,–
CC(C)CCCCCOC(=O)c1ccccc1C(=O)OCCCCCC(C)C,inactive,–
CC(C)CC(C)N (stereo unspecified),inactive,–
CC(C)CBr,inactive,–
CCOC(=O)c1ccccc1S(=O)(=O)NC(=O)Nc1nc(Cl)cc(OC)n1,inactive,–
Cn1cc(C2=C(c3cn(C4CCN(Cc5ccccn5)CC4)c4ccccc34)C(=O)NC2=O)c2ccccc21,inactive,–
CN(CCCC(O)c1cccnc1)N=O (stereo unspecified),inactive,–
CC(C)N1C(=O)N(c2ccccc2)CSC1=NC(C)(C)C,inactive,–
CCCCCCCCCCBr,inactive,–
Nc1ccc(Sc2ccc(N)cc2)cc1,inactive,–
N#CCCO,inactive,–
Oc1ccc(C(c2ccc(O)cc2)(C(F)(F)F)C(F)(F)F)cc1,inactive,–
Brc1c(Br)c(Br)c(Oc2c(Br)c(Br)c(Br)c(Br)c2Br)c(Br)c1Br,–,-0.487% [at 23.6 µM]
CN(C)S(=O)(=O)N(SC(F)(Cl)Cl)c1ccccc1,71 µM (active),–
N#CC(Cl)Cl,inactive,–
Nc1ccc(Cc2ccc(N)c(Cl)c2)cc1Cl,inactive,–
CCC(C)c1cc([N+](=O)[O-])cc([N+](=O)[O-])c1OC(=O)C=C(C)C (stereo unspecified),inactive,–
Cc1cc(C)c(C2=C(OC(=O)CC(C)(C)C)C3(CCCC3)OC2=O)c(C)c1,inactive,–
COc1ccc(N)cc1N,inactive,–

SMILES,Potency,"activity change, negative = inhibition"
S=C=Nc1cccc2ccccc12,inactive,–
Nc1ccc(Cl)cc1C(=O)c1ccccc1,inactive,–
CC(=[OH+])/C=C(/C)[O-].CC(=[OH+])/C=C(\C)[O-].CC(=[OH+])/C=C(\C)[O-].[Al],inactive,–
O=c1c(C2CC(c3ccc(-c4ccc(Br)cc4)cc3)Cc3ccccc32)c(O)sc2ccccc12 (stereo unspecified),inactive,–
O=C1C=CC(=O)c2ccccc21,inactive,–
S=C(SSC(=S)N1CCCCC1)N1CCCCC1,inactive,–
CCCCOP(=O)(CCCC)OCCCC,inactive,–
Nc1ccc([N+](=O)[O-])cc1Cl,inactive,–
O=C/C(Cl)=C(/Cl)C(=O)O,inactive,–
O=c1[nH]c2ccccc2n1C1CCN(CCCC(c2ccc(F)cc2)c2ccc(F)cc2)CC1,inactive,–
COc1ccc(OC)c(C=O)c1,inactive,–
[Cl][Sb]([Cl])[Cl],inactive,–
CCCCCCCCCBr,inactive,–
CC(C)(C)C(O)C(Oc1ccc(-c2ccccc2)cc1)n1cncn1 (stereo unspecified),inactive,–
CCOCn1c(-c2ccc(Cl)cc2)c(C#N)c(Br)c1C(F)(F)F,inactive,–
CC1(C)[C@H](C(=O)O[C@H](C#N)c2cccc(Oc3ccccc3)c2)[C@@H]1/C=C(\Cl)C(F)(F)F,inactive,–
Clc1ccc(CCC(Cn2ccnc2)Sc2c(Cl)cccc2Cl)cc1 (stereo unspecified),inactive,–
C[C@@H]1O[C@@H](O[C@H]2C[C@@H](O)[C@]3(CO)[C@H]4[C@H](O)C[C@]5(C)[C@@H](C6=CC(=O)OC6)CC[C@]5(O)[C@@H]4CC[C@]3(O)C2)[C@H](O)[C@H](O)[C@H]1O,inactive,–
CC(C)Oc1cccc(NC(=O)c2ccccc2C(F)(F)F)c1,inactive,–

# Molecular target: Cytochrome P450 2D6 (Homo sapiens) (UniProt P10635)
# Assay: Cytochrome P450 Family 2 Subfamily D Member 6 (CYP2D6) small molecule antagonists: luciferase reporter qHTS assay (AID 1671196; active = well fitted inhibition curve with a large enough effect in the repeat runs; also: nearly all actives have a fitted effect of over 50% in size)
# Details: P450-Glo CYP2D6 enzyme assay, luciferin luminescence, 1 h; series mostly up to 115 µM
# How it was run: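 Quantitative HTS of Tox21 chemicals against CYP2D6 using a luminescent proluciferin substrate. After NADPH addition, 1 h room-temperature reaction; luminescence recorded 20 min post detection reagent.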
# Sequence of Cytochrome P450 2D6 (Homo sapiens) (P10635 whole entry, looked up): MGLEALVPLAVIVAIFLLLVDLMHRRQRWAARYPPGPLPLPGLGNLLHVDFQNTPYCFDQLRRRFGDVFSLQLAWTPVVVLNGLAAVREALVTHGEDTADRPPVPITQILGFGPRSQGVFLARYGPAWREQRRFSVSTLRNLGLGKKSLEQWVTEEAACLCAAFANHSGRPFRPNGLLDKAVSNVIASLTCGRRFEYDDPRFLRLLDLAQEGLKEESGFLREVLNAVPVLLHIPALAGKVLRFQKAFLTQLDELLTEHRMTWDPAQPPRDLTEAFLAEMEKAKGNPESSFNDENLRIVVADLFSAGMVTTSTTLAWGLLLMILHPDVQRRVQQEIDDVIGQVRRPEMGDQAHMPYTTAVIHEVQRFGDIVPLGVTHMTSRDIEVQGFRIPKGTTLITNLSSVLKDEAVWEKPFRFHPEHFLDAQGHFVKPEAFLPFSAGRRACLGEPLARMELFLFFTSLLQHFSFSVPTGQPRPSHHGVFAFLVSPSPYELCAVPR
SMILES,Potency,"activity change, negative = inhibition"
c1ccc2c(c1)OCC(C1=NCCN1)O2 (stereo unspecified),13.8 µM (active),–
CC(C)CCCCCOC(=O)c1ccccc1C(=O)OCCCCCC(C)C,27.9 µM (active),–
CC(C)CC(C)N (stereo unspecified),inactive,–
CC(C)CBr,inactive,–
CCOC(=O)c1ccccc1S(=O)(=O)NC(=O)Nc1nc(Cl)cc(OC)n1,inactive,–
Cn1cc(C2=C(c3cn(C4CCN(Cc5ccccn5)CC4)c4ccccc34)C(=O)NC2=O)c2ccccc21,inactive,–
CN(CCCC(O)c1cccnc1)N=O (stereo unspecified),inactive,–
CCCCCCCCCCBr,inactive,–
Nc1ccc(Sc2ccc(N)cc2)cc1,31.7 µM (active),–
N#CCCO,inactive,–
Brc1c(Br)c(Br)c(Oc2c(Br)c(Br)c(Br)c(Br)c2Br)c(Br)c1Br,–,0.431% [at 23.6 µM]
N#CC(Cl)Cl,61.6 µM (active),–
CCC(C)c1cc([N+](=O)[O-])cc([N+](=O)[O-])c1OC(=O)C=C(C)C (stereo unspecified),inactive,–
Cc1cc(C)c(C2=C(OC(=O)CC(C)(C)C)C3(CCCC3)OC2=O)c(C)c1,inactive,–
COc1ccc(N)cc1N,10.3 µM (active) and 17.1 µM (active),–
S=C=Nc1cccc2ccccc12,14 µM (active),–
CC(=[OH+])/C=C(/C)[O-].CC(=[OH+])/C=C(\C)[O-].CC(=[OH+])/C=C(\C)[O-].[Al],inactive,–
O=c1c(C2CC(c3ccc(-c4ccc(Br)cc4)cc3)Cc3ccccc32)c(O)sc2ccccc12 (stereo unspecified),inactive,–
O=C1C=CC(=O)c2ccccc21,15.9 µM (active),–
CCCCOP(=O)(CCCC)OCCCC,inactive,–
O=C/C(Cl)=C(/Cl)C(=O)O,inactive,–
COc1ccc(OC)c(C=O)c1,inactive,–
[Cl][Sb]([Cl])[Cl],inactive,–
CCCCCCCCCBr,inactive,–
CCOCn1c(-c2ccc(Cl)cc2)c(C#N)c(Br)c1C(F)(F)F,35.6 µM (active),–
CC1(C)[C@H](C(=O)O[C@H](C#N)c2cccc(Oc3ccccc3)c2)[C@@H]1/C=C(\Cl)C(F)(F)F,inactive,–
Clc1ccc(CCC(Cn2ccnc2)Sc2c(Cl)cccc2Cl)cc1 (stereo unspecified),2.19 µM (active),–
C[C@@H]1O[C@@H](O[C@H]2C[C@@H](O)[C@]3(CO)[C@H]4[C@H](O)C[C@]5(C)[C@@H](C6=CC(=O)OC6)CC[C@]5(O)[C@@H]4CC[C@]3(O)C2)[C@H](O)[C@H](O)[C@H]1O,inactive,–
